Unmarked numbers belong to inactive results. Inconclusive results are not listed. A call without a number means that no potency is given here. Calls of active or inactive are those of the source. Unless noted, calls follow the shape of the dose curve; as a rule, active = well fitted curve in the direction sought with a large enough effect in the repeat runs; inconclusive = weak or mixed curves; inactive = no such curve, though single readings can be large; an effect the other way counts as inactive or inconclusive.
Columns and labels:
[1] = qHTS assay to identify small molecule antagonists of the estrogen receptor alpha (ER-alpha) signaling pathway using the BG1 cell line in the presence of 0.1 nM 17-beta-estradiol - cell viability counter screen (AID 1259241); also: nearly all actives have a fitted effect of over 40% in size
Summary of the method: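 VM7Luc4E2 cells (endogenous full-length ER-alpha, 4xERE-luciferase), cultured 5 days in charcoal-stripped serum, exposed to compounds with 0.1 nM 17beta-estradiol (final) for 22 hr at 37C. Viability read in same wells as live-cell protease fluorescence after 30 min.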

[2] = qHTS assay to identify small molecule antagonists of the androgen receptor (AR) signaling pathway using the MDA cell line in the presence of 0.5 nM R1881 - cell viability counter screen (AID 1259242); also: nearly all actives have a fitted effect of over 45% in size
Summary of the method: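 Live-cell protease fluorescence, CellTiter-Fluor, 30 min at 37C. Cells: MDA-kb2, 3,000/well, preincubated 5 hr. Compounds plus 0.5 nM R1881 final, 16 hr, 37C, 0% CO2.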

[3] = biological target: Estrogen receptor (Homo sapiens) (UniProt P03372); experiment: qHTS assay to identify small molecule antagonists of the estrogen receptor alpha (ER-alpha) signaling pathway using the BG1 cell line in the presence of 0.1 nM 17-beta-estradiol (AID 1259244); also: nearly all actives have a fitted effect of over 50% in size
Sequence of Estrogen receptor (Homo sapiens) (P03372 whole entry, looked up): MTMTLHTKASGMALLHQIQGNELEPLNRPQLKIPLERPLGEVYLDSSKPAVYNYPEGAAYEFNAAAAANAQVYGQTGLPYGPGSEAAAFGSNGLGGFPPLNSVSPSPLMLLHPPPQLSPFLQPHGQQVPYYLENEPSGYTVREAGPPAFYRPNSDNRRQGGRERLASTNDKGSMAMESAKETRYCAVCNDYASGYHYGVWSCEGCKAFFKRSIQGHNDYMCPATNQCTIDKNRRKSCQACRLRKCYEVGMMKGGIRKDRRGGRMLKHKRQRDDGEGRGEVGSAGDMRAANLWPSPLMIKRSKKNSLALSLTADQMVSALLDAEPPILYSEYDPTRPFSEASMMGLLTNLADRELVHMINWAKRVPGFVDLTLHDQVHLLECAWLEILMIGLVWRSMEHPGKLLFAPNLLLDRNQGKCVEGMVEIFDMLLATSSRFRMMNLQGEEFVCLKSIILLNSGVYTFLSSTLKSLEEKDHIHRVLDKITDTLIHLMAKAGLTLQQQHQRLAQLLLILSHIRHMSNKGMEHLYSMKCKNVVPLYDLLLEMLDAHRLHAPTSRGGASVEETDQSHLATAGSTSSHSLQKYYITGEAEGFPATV
Summary of the method: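 Luminescence after ONE-Glo (30 min, room temperature) measured ERE-luciferase activity in VM7Luc4E2 cells treated 22 h with compound and 0.1 nM final 17beta-estradiol as stimulator.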

[4] = qHTS assay to identify small molecule HDAC inhibitors (AID 1259364); also: potency is read from the fitted curve at half-maximal effect;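 also: wild-type HCT-116 cells with endogenous class I/II HDAC activity; nearly all actives have a fitted effect of over 45% in size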; as to activity change, negative = inhibition: top concentration of the series differs between compounds
Summary of the method: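 HCT-116 (wild type), 1,500 cells/well, overnight; compound 2 hr 37C 5% CO2; HDAC-Glo I/II reagent 30 min RT; luminescence readout.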

[5] = qHTS assay to identify small molecule HDAC inhibitors - cell viability counter screen (AID 1259365); also: series mostly up to about 92 µM; nearly all actives have a fitted effect of over 50% in size
Summary of the method: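 Wild-type HCT-116 cells, 1,500/well, cultured overnight, then compound-treated 2 h at 37 C. Viability measured as ATP luminescence with CellTiter-Glo after 30 min at room temperature.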

[6] = qHTS assay to identify small molecule agonists of the sonic hedgehog signaling (Shh) pathway - cell viability counter screen (AID 1259366); also: nearly all actives have a fitted effect of over 50% in size
Summary of the method: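 NIH/3T3-derived Gli1-Luc reporter cells, 2,000 per well, received compound after 4 h and were treated about 23 h at 37C. Viability measured in the same wells by CellTiter-Fluor fluorescence after 1 h.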

[7] = qHTS assay to identify small molecule agonists of the sonic hedgehog signaling (Shh) pathway (AID 1259368; calls by dose curve;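 also: NIH/3T3-derived 3T3Gli1-Luc cells carrying a stable Gli1-driven firefly luciferase reporter; series mostly up to about 92 µM; nearly all actives have a fitted effect of over 15% in size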)
Summary of the method: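 Read-out: firefly luciferase luminescence from a Gli1 response element reporter stably integrated in NIH/3T3-derived 3T3Gli1-Luc cells, measured 30 min at room temperature after reagent addition. Compound exposure lasted 24 hr at 37 C, 5% CO2.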

[8] = qHTS assay to identify small molecule antagonists of the sonic hedgehog signaling (Shh) pathway (AID 1259369; calls by dose curve; also: nearly all actives have a fitted effect of over 45% in size)
Summary of the method: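 Luminescence readout: firefly Luc under Gli1 response element in 3T3Gli1-Luc cells (NIH/3T3 clone). Antagonist mode, stimulation by conditioned medium; compound exposure 24hr at 37 C, 5% CO2.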

[9] = biological target: Estrogen receptor beta (Homo sapiens) (UniProt Q92731); experiment: qHTS assay to identify small molecule agonists of the estrogen receptor beta (ER-beta) signaling pathway (AID 1259377; active = well fitted activation curve with a large enough effect in the signal ratio in the repeat runs, not every such curve was filed as active; the % refers to the signal ratio)
Sequence of Estrogen receptor beta (Homo sapiens) (Q92731 whole entry, looked up): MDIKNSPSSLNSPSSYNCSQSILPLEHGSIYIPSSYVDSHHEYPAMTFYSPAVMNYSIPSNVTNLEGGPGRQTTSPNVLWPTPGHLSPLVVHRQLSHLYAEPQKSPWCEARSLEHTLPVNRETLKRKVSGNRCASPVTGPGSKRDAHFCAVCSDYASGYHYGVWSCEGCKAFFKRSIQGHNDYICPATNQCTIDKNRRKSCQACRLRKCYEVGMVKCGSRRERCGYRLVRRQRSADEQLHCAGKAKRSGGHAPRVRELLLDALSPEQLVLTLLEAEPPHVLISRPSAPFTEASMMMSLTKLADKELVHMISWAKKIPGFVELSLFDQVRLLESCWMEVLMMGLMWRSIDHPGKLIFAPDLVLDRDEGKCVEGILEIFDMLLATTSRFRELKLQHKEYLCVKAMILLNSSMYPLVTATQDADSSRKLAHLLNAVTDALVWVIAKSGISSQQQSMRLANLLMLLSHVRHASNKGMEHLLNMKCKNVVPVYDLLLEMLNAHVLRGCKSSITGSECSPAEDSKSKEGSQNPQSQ
Summary of the method: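 ER-beta-UAS-bla HEK293T cells in medium with 2% charcoal-stripped FBS were exposed to compounds for 16 h at 37C. Beta-lactamase reporter activity was read as fluorescence after 2 h with LiveBLAzer B/G FRET substrate at room temperature.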

[10] = biological target: Estrogen receptor beta (Homo sapiens) (UniProt Q92731); experiment: qHTS assay to identify small molecule antagonists of the estrogen receptor beta (ER-beta) signaling pathway (AID 1259378; active = well fitted inhibition curve with a large enough effect in the signal ratio in the repeat runs, not every such curve was filed as active; the % refers to the signal ratio)
Summary of the method: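 Antagonist mode: compounds added to beta-lactamase reporter HEK293T ER-beta-UAS cells stimulated with E2 (1nM final), 16 hr at 37C. LiveBLAzer B/G FRET substrate, 2 hours room temperature, fluorescence read-out.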

[11] = qHTS assay to identify small molecule agonists of the androgen receptor (AR) signaling pathway in the presence of an antagonist - cell viability counter screen (AID 1259379);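 also: MDA-kb2 human breast cancer cells carrying an MMTV luciferase reporter; series mostly up to about 92 µM; nearly all actives have a fitted effect of over 25% in size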
Summary of the method: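 Viability counter screen: CellTiter-Fluor fluorescence, measured in the same wells as the luciferase read-out. MDA-kb2 cells, 3,000/well, with nilutamide at 3.0uM final and compounds at 15 concentrations, 16 hr at 37C, 0% CO2.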

[12] = qHTS assay to identify small molecule agonists of the estrogen receptor beta (ER-beta) signaling pathway - cell viability counter screen (AID 1259380); also: nearly all actives have a fitted effect of over 30% in size
Summary of the method: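 Luminescence read-out (CellTiter-Glo, 30 min, room temp) taken in the same wells as the beta-lactamase reporter assay; ER-beta-UAS-bla HEK293T cells exposed to DMSO-dissolved compounds for 16 hr at 37C in 2% charcoal-stripped FBS medium.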

[13] = qHTS assay to identify small molecule antagonists of the estrogen receptor beta (ER-beta) signaling pathway - cell viability counter screen (AID 1259382);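 also: HEK293T cells carrying ER-beta-UAS-bla reporter stimulated with estradiol; series mostly up to about 92 µM; nearly all actives have a fitted effect of over 55% in size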
Summary of the method: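 Luminescent ATP read-out (CellTiter-Glo, 30 min, RT) taken in the same wells as the bla reporter assay. HEK293T ER-beta-UAS-bla cells in 2% charcoal-stripped FBS were exposed to compounds with 1nM E2 for 16 hr at 37C.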

[14] = biological target: Estrogen receptor (Homo sapiens) (UniProt P03372); experiment: qHTS assay to identify small molecule agonists of the estrogen receptor alpha (ER-alpha) signaling pathway in the presence of an antagonist (AID 1259383; calls by dose curve; also: top concentration of the series differs between compounds; nearly all actives have a fitted effect of over 15% in size)
Summary of the method: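 Luciferase luminescence (ONE-Glo, 30min at room temperature) measured in VM7Luc4E2 cells after 22hr compound exposure at 15 concentrations, with 10.0nM ICI-182,780 final present; cells express endogenous ER-alpha and carry four EREs upstream of luciferase.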

[15] = qHTS assay to identify small molecule agonists or antagonists of the thyroid stimulating hormone receptor (TSHR) signaling pathway - wild type cell line counter screen (AID 1259384; calls by dose curve)
Summary of the method: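 Counter screen in untransfected Hek293: compounds (15-point titration, triplicate) plus phosphodiesterase inhibitor Ro20-1724 added after 18 h plating; 30 min RT. Intracellular cAMP via competitive d2/cryptate immunoassay, 1 h incubation.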

[16] = biological target: Thyrotropin receptor (Homo sapiens) (UniProt P16473); experiment: qHTS assay to identify small molecule antagonists of the thyroid stimulating hormone receptor (TSHR) signaling pathway (AID 1259385; calls by dose curve; also: nearly all actives have a fitted effect of over 20% in size)
Sequence of Thyrotropin receptor (Homo sapiens) (P16473 whole entry, looked up): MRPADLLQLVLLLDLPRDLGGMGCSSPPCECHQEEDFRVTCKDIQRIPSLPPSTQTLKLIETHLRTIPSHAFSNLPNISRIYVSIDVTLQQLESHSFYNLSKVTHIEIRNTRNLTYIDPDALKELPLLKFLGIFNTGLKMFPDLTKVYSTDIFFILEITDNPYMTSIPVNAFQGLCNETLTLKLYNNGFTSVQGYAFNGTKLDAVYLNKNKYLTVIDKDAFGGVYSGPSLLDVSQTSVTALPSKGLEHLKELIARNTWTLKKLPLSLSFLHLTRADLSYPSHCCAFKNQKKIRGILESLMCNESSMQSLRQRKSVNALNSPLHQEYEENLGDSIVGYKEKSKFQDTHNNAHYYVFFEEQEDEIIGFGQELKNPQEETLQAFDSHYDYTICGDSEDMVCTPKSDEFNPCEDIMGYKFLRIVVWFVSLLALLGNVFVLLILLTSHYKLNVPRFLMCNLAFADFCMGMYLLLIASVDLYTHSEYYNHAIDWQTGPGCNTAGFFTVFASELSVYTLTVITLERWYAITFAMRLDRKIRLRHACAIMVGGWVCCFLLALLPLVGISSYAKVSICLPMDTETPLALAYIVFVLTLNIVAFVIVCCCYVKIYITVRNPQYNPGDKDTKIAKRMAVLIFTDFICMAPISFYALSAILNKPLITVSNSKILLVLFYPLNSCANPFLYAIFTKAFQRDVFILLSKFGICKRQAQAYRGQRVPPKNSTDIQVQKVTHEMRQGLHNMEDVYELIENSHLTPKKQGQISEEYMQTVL
Summary of the method: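 Antagonist mode: compound-treated TSHR-expressing HEK293 cells were stimulated with 1.5 ng/mL TSH (final) in presence of Ro20-1724 for 30 min at RT. HTRF cAMP detection after 1 h; each compound tested at 15 concentrations, triplicate.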

[17] = qHTS assay to identify small molecule antagonists of the sonic hedgehog signaling (Shh) pathway - cell viability counter screen (AID 1259367); also: nearly all actives have a fitted effect of over 55% in size
Summary of the method: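 Viability was read by CellTiter-Fluor fluorescence in the same wells, reagent added 23 hr into compound treatment and incubated 1 hr at 37C. The 3T3 Gli1-Luc reporter cells (2,000/well) received conditioned medium after compound and ran 24 hr.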

[18] = qHTS assay to identify small molecule phospholipidosis (PLD) inducers (AID 1259344; active = well fitted curve in the direction sought with a large enough effect; an effect the other way counts as inactive or inconclusive)
Summary of the method: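 Phospholipid accumulation was scored by imaging: fixed, Hoechst-counterstained HepG2 cells stained with LipidTOX Red after 24 h compound exposure at 37 C. Read-outs were pit count and pit intensity per well or per cell, with amiodarone and DMSO controls.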

[19] = biological target: Androgen receptor (Homo sapiens) (UniProt P10275); experiment: qHTS assay to identify small molecule agonists of the androgen receptor (AR) signaling pathway in the presence of an antagonist (AID 1259381; calls by dose curve; also: nearly all actives have a fitted effect of over 15% in size)
Sequence of Androgen receptor (Homo sapiens) (P10275 whole entry, looked up): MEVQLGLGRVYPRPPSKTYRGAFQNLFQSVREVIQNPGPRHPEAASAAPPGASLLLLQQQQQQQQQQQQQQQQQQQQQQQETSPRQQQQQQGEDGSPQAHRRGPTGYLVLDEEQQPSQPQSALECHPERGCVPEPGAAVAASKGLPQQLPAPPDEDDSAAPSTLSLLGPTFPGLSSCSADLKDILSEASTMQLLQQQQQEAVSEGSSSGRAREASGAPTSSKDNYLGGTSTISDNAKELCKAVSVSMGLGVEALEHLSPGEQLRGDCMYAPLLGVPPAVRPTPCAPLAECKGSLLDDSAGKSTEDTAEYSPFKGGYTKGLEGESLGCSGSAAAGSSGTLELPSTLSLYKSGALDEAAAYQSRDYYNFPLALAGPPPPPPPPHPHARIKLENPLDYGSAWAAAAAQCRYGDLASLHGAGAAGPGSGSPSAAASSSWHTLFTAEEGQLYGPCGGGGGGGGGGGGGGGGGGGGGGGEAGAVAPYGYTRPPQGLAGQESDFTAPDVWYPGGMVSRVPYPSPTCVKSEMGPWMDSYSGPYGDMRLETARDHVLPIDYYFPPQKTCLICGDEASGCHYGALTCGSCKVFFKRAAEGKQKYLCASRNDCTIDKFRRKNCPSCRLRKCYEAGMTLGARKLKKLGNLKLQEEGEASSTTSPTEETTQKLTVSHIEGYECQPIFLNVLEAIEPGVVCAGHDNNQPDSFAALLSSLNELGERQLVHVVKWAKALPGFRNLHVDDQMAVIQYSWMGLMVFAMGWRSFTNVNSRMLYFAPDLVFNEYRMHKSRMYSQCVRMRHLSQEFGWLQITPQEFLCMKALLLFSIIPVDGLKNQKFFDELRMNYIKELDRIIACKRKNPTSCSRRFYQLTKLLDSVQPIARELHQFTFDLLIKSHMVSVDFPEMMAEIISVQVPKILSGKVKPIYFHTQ
Summary of the method: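 Luciferase read-out (ONE-Glo, 30min room temperature) in MDA-kb2 MMTV-reporter cells; agonist mode run in presence of AR antagonist nilutamide, 3.0uM final. Compounds tested as 15-point series, 16hr exposure at 37C, 0% CO2.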

With `CCOP(=S)(OCC)SCSCC` the Potency [1] was “inactive”, the Potency [2] was “inactive” and the Potency [3] was “inactive”. The Potency [4] was “inactive”, the Potency [5] was “inactive” and the Potency [6] was “inactive”. The Potency [7] was “inactive”, the Potency [8] was “inactive” and the Potency [9] was “inactive”. For the same molecule, the Potency [10] was “inactive”, the Potency [11] was “inactive” and the Potency [12] was “inactive”. The Potency [13] was “inactive”, the Potency [14] was “inactive” and the outcome [15] was “inactive”. For the same molecule, the Potency [16] was “inactive”.

For `CCCC(=O)Cl`, the Potency [1] was “inactive”, the Potency [2] was “inactive” and the Potency [3] was “inactive”. The Potency [4] was “inactive”, the Potency [5] was “inactive” and the Potency [6] was “inactive”. For the same molecule, the Potency [17] was “inactive”, the Potency [7] was “inactive” and the Potency [8] was “inactive”. For the same molecule, the Potency [11] was “inactive”, the Potency [13] was “inactive” and the Potency [14] was “inactive”. For the same molecule, the outcome [15] was “inactive” and the Potency [16] was “inactive”.

For `C=CC(=O)OCC(C)O` (configuration not stated), the Potency [1] was “inactive”, the Potency [2] was “inactive” and the Potency [3] was “inactive”. For the same molecule, the Potency [4] was “inactive”, the Potency [5] was “inactive” and the Potency [7] was “inactive”. The Potency [9] was “inactive”, the Potency [11] was “inactive” and the Potency [12] was “inactive”. The Potency [13] was “inactive”, the Potency [14] was “inactive” and the outcome [15] was “inactive”. For the same molecule, the Potency [16] was “inactive”.

For `CCCN(CCCl)c1c([N+](=O)[O-])cc(C(F)(F)F)cc1[N+](=O)[O-]`, the Potency [1] was “inactive”, the Potency [2] was “inactive” and the Potency [3] was “inactive”. The Potency [4] was “inactive”, the Potency [5] was “inactive” and the Potency [6] was “inactive”. For the same molecule, the Potency [17] was “inactive”, the Potency [7] was “inactive” and the Potency [9] was “inactive”. The Potency [10] was “inactive”, the Potency [11] was “inactive” and the Potency [12] was “inactive”. For the same molecule, the Potency [13] was “inactive”, the Potency [14] was “inactive” and the outcome [15] was “inactive”. The Potency [16] was “inactive”.

In the case of `NC(=O)CI`, the Potency [1] is reported as “inactive”, the Potency [2] is reported as “inactive” and the Potency [3] is reported as “inactive”. The Potency [4] was 54.9 µM (active), the Potency [5] was “inactive” and the Potency [6] was “inactive”. For the same molecule, the Potency [17] was “inactive”, the Potency [7] was “inactive” and the Potency [10] was “inactive”. The Potency [11] was “inactive”, the Potency [13] was “inactive” and the Potency [14] was “inactive”. The outcome [15] was “inactive”.

For `c1ccc(CN2CCNCC2)cc1`, the Potency [1] was “inactive”, the Potency [2] was “inactive” and the outcome [18] was “inactive”. For the same molecule, the Potency [4] was “inactive”, the Potency [5] was “inactive” and the Potency [6] was “inactive”. For the same molecule, the Potency [17] was “inactive”, the Potency [7] was “inactive” and the Potency [8] was “inactive”. The Potency [10] was “inactive”, the Potency [11] was “inactive” and the Potency [13] was “inactive”. The outcome [15] was “inactive” and the Potency [16] was “inactive”.

Molecule `CO[C@@H]1[C@H](OC(=O)NC(=O)CCl)CC[C@]2(CO2)[C@H]1[C@@]1(C)O[C@@H]1CC=C(C)C` has an activity change, negative = cytotoxicity [1] of -6.95% [at 19 µM], a viability change, negative = cytotoxic [2] of -0.0338% [at 19 µM] and an activity change, negative = inhibition [3] of -0.212% [at 19 µM]. For the same molecule, the activity change, negative = inhibition [4] was -1.01% [at 19 µM], the activity change, negative = cytotoxicity [5] was 12.9% [at 19 µM] and the viability change, negative = cytotoxic [6] was -8.47% [at 19 µM]. For the same molecule, the activity change [7] was -3.77% [at 18.9 µM, active compounds read high], the activation [9] was -2.62% [at 19 µM] and the activity, negative = inhibition [10] was -21.4% [at 19 µM]. For the same molecule, the activity change, negative = cytotoxicity [11] was -2.66% [at 19 µM], the activation [19] was -3.01% [at 19 µM] and the activity change, negative = cytotoxicity [13] was -10.8% [at 19 µM]. For the same molecule, the activation [14] was -0.438% [at 19 µM], the cAMP activity change [15] was 2.97% [at 18.9 µM] and the activity change, negative = inhibition [16] was 0.358% [at 19 µM].

In the case of `C=CC(=O)OCC(C)C`, the Potency [1] is reported as “inactive”, the Potency [2] is reported as “inactive” and the Potency [3] is reported as “inactive”. For the same molecule, the Potency [4] was 19.2 µM (active), the Potency [5] was “inactive” and the Potency [6] was “inactive”. The Potency [8] was “inactive”, the Potency [9] was “inactive” and the Potency [10] was “inactive”. The Potency [13] was “inactive”, the Potency [14] was “inactive” and the outcome [15] was “inactive”. The Potency [16] was “inactive”.

In the case of `ClP(Cl)(Cl)(Cl)Cl`, the Potency [1] is reported as “inactive”, the Potency [2] is reported as “inactive” and the Potency [3] is reported as “inactive”. For the same molecule, the Potency [4] was “inactive”, the Potency [5] was “inactive” and the Potency [6] was “inactive”. For the same molecule, the Potency [7] was “inactive”, the Potency [8] was “inactive” and the Potency [11] was “inactive”. The Potency [12] was “inactive”, the Potency [13] was “inactive” and the Potency [14] was “inactive”. For the same molecule, the outcome [15] was “inactive”.

From PubChem BioAssay (Tox21)
